Screening results deposited in PubChem BioAssay by National Center for Advancing Translational Sciences (NCATS).
IL1B secr inh = qHTS for Inhibitors of Inflammasome Signaling: IL-1-beta AlphaLISA Primary Screen; 360,000 tested, 4.7% active; THP-1 LPS/ATP IL-1B secretion, AlphaLISA, 16 h; hits give low values; activity change, % at 57.5 µM; in the data active means activity change below about -50%; inconclusive means mostly about -30% to -49%
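THP-1 cells pretreated 1 hr with compounds (up to 57.5 uM final), then stimulated with LPS (250 ng/mL final) plus ATP (1.25 mM final); secreted IL-1B measured by AlphaLISA after 16 hr, decreased signal indicating inhibition.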
TDP1 cell noCPT = qHTS for Inhibitors of human tyrosyl-DNA phosphodiesterase 1 (TDP1): qHTS in cells in absence of CPT | DT40 Tdp1-/- hTDP1 cells, no CPT, ATP luminescence, 48 h | Potency, µM (doses to about 46.2 µM), for the others: at the highest dose activity change, negative = growth inhibition, most hits filed as inhibitors | 420,000 tested, 15% active; further: potency means the concentration at half of the fitted maximal effect; nearly all actives have a fitted effect of over 55% in size
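Camptothecin absent (DMSO only). Human TDP1-complemented DT40 knockout cells, 400 cells/well, 37 °C for minimum 48 hr; ATP measured via CellTiter-Glo, 30 min dark incubation, luminescence.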
TDP1 block = qHTS Assay for Inhibitors of Tyrosyl-DNA Phosphodiesterase (TDP1); recombinant TDP1, AlphaScreen DNA substrate cleavage; Potency, µM (doses to about 130 µM), for the others: at the highest dose activity change, negative = inhibition, actives largely listed as inhibitors; 350,000 tested, 0.28% active; AID 485290, 2010; further: potency means the concentration at half of the fitted maximal effect; nearly all actives have a fitted effect of over 40% in size
Target sequence (Q9NUW8 whole entry, looked up): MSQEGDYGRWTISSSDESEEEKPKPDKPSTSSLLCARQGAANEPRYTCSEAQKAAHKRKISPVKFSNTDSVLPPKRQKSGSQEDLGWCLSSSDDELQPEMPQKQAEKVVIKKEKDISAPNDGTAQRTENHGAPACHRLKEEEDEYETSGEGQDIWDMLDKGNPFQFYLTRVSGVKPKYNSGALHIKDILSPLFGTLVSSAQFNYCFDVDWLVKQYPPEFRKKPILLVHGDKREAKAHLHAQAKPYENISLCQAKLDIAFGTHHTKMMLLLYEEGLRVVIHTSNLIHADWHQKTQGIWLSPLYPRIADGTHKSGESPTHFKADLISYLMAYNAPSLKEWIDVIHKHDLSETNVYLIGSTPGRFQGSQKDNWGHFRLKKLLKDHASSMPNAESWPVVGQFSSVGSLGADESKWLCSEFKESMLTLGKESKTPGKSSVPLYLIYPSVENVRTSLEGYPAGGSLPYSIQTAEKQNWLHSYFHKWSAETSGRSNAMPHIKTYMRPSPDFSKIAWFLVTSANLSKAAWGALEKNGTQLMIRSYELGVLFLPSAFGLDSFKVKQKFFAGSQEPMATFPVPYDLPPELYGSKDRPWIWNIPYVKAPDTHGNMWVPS
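Enzyme-compound mixtures sat 15 min at room temperature, followed by a 5 min reaction with 15 nM final substrate and 10 min with AlphaScreen beads. Recombinant human Tdp1 was used at 1 nM final.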
DT40 TDP1 CPT = qHTS for Inhibitors of human tyrosyl-DNA phosphodiesterase 1 (TDP1): qHTS in cells in presence of CPT; chicken DT40 Tdp1-/-;hTDP1 cells + 20 nM CPT, ATP luminescence, 48 h; Potency, µM (series often up to 46.2 µM), for inactives: at the highest dose activity change, negative = growth inhibition, usual class: inhibitors; 420,000 tested, 12% active; AID 686979, 2013; further: potency means the concentration at half of the fitted maximal effect; nearly all actives have a fitted effect of over 55% in size
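Chicken DT40 Tdp1-/- cells stably complemented with human TDP1 were seeded at 400 cells/well in medium containing 20 nM camptothecin, exposed to pin-transferred compounds, and grown at 37 °C for at least 48 hr. Viability was read as ATP luminescence.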
Giardia killer = Small Molecules that selectively kill Giardia lamblia: qHTS | 340,000 tested, 0.15% active | AID 540267, 2011 | Giardia lamblia trophozoite viability | activity change, % at 7.66 µM, hits read low; in the data active means activity change below about -80%; inconclusive means between about -30% and that limit;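 further: parasites exposed to compound for two days anaerobically before the ATP read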
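Giardia lamblia trophozoites (100 cells/well) were incubated with compounds for 48 h at 37 deg C under anaerobic conditions. Viability was read as ATP content by one-step luminescence after 15-30 min at room temperature.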
ELG1 DNA repair = qHTS screen for small molecules that inhibit ELG1-dependent DNA repair in human embryonic kidney (HEK293T) cells expressing luciferase-tagged ELG1. 330,000 tested, 2.3% active. Potency, µM (doses to about 46.1 µM), inactives show top-dose activity change, negative = inhibition, usual class: inhibitors. HEK293T ELG1-luciferase reporter, luminescence, 16 h; DNA damage induced by 5-fluorouridine; further: potency means the concentration at half of the fitted maximal effect; nearly all actives have a fitted effect of over 55% in size
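Reporter activity after DNA damage by 5-fluorouridine is monitored. Compound-treated cells incubate 16 hr at 37 °C, then ONE-Glo is added for 30 min before luminescence reading.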
* hit, by the source's call; [ ] = remark or other dose. Sampled rows, rich in hits. Any-hit rate of the full collection: about 19%. Unless noted, the call rests on the fitted dose curve; in most records, active means well fitted curve in the direction sought with a large enough effect; inconclusive means small, poorly fitted or top-dose-only effect, or another doubt; inactive means no such curve, though single readings can be large; an effect the other way counts as inactive or inconclusive. On the % scale 0 is the no-effect control and ±100 the full control effect.

How did CN(C)C(CNC(=O)c1ccc(-c2ccccc2)cc1)c1ccccc1 (centres undefined) do in these assays?
IL1B secr inh: -54*; TDP1 cell noCPT: 18µM*; TDP1 block: 5%; DT40 TDP1 CPT: inconclusive; Giardia killer: 9; ELG1 DNA repair: inconclusive

How did COc1ccc(C(CNC(=O)COc2cc(C)cc(C)c2)N2CCCCC2)cc1 (centres undefined) do in these assays?
TDP1 cell noCPT: inconclusive; TDP1 block: 0%; DT40 TDP1 CPT: 23µM*

What do the screens show for `Cc1cccc(CNC(=O)CN2C(=O)CCCc3ccccc32)c1`?
TDP1 cell noCPT: -9%; TDP1 block: -1%; DT40 TDP1 CPT: -26%

How did O=c1[nH]c(CN2CCN(Cc3ccc4c(c3)OCO4)CC2)nc2sc3c(c12)CCC3 do in these assays?
TDP1 block: 2%; ELG1 DNA repair: 0%

How did CC(C)C(=O)NC(Nc1cc(C(F)(F)F)ccc1Cl)C(Cl)(Cl)Cl (centres undefined) do in these assays?
IL1B secr inh: 23; TDP1 cell noCPT: 26µM*; TDP1 block: 0%; DT40 TDP1 CPT: inconclusive; Giardia killer: 6; ELG1 DNA repair: -1%

Results for COc1ccc(N(Cc2cc3ccc(C)cc3[nH]c2=O)C(=O)c2ccco2)cc1 ?
IL1B secr inh: -15; TDP1 cell noCPT: 21µM*; TDP1 block: 4%; DT40 TDP1 CPT: 23µM*; Giardia killer: -18; ELG1 DNA repair: -21%

What do the screens show for `CCCCCCCCCC[n+]1cccc2cc(Cl)ccc21`?
TDP1 cell noCPT: 1.3µM*; DT40 TDP1 CPT: 1.3µM*

Results for CN(C(=O)COC(=O)CCC1CCCCC1)c1c(N)n(Cc2ccccc2)c(=O)[nH]c1=O ?
IL1B secr inh: 3; TDP1 cell noCPT: -8%; TDP1 block: -7%; DT40 TDP1 CPT: -7%; Giardia killer: -9; ELG1 DNA repair: 16%

Results for CN1/C(=C\C(=O)Nc2cccc(Cl)c2)C(C)(C)c2ccccc21 ?
IL1B secr inh: -72*; TDP1 cell noCPT: 23µM*; TDP1 block: 3%; DT40 TDP1 CPT: inconclusive; Giardia killer: -12; ELG1 DNA repair: -12%

What do the screens show for `CCN(CC)CC(C)OC(=O)COc1ccc(OC)cc1` (centres undefined)?
IL1B secr inh: 4; TDP1 cell noCPT: 3%; TDP1 block: 0%; DT40 TDP1 CPT: 21%; Giardia killer: 4; ELG1 DNA repair: 1%

How did COc1ccc(CNc2ccnc(-c3cccnc3)n2)c(OC)c1 do in these assays?
TDP1 cell noCPT: inconclusive; DT40 TDP1 CPT: 23µM*

Results for Cc1ccc(S(=O)(=O)N2CCCCC2)cc1C(=O)N1CCCC1 ?
IL1B secr inh: -16; TDP1 cell noCPT: 1%; TDP1 block: 1%; DT40 TDP1 CPT: -2%; Giardia killer: -9; ELG1 DNA repair: 10%

Results for O=C1c2ccccc2C(=O)N1c1cccc(-c2nc3ccccc3o2)c1 ?
IL1B secr inh: 19; TDP1 cell noCPT: -26%; TDP1 block: 4%; DT40 TDP1 CPT: -6%; Giardia killer: -18; ELG1 DNA repair: 8%

How did CCCC(=O)NC(Nc1ccccc1F)C(Cl)(Cl)Cl (centres undefined) do in these assays?
TDP1 block: -2%; ELG1 DNA repair: inconclusive

Results for CCOC(=O)N1CCN(CC(=O)Nc2ccc([N+](=O)[O-])cc2C(=O)Nc2ccccc2F)CC1 ?
IL1B secr inh: 23; TDP1 cell noCPT: 9.2µM*; TDP1 block: 3%; DT40 TDP1 CPT: 21µM*; Giardia killer: -1; ELG1 DNA repair: 7.3µM*

Results for Cc1onc(-c2ccccc2Cl)c1C(=O)N1CCN(c2cccc(Cl)c2)CC1 ?
IL1B secr inh: 71; TDP1 cell noCPT: 1.5µM*; TDP1 block: 4%; DT40 TDP1 CPT: 1.6µM*; Giardia killer: 18; ELG1 DNA repair: inconclusive

Results for OCCOCCn1c(C(CO)Nc2nc(-c3ccc(Cl)cc3)cs2)nc2ccccc21 (centres undefined) ?
IL1B secr inh: inconclusive; TDP1 cell noCPT: 18µM*; DT40 TDP1 CPT: 29µM*; Giardia killer: 17

How did O=C(O)c1ccc2c(c1)C(=O)N([C@H](Cc1ccc(C(F)(F)F)cc1)C(=O)O)C2=O do in these assays?
TDP1 block: 7%

What do the screens show for `CCc1ccc2[nH]c(C(=O)Nc3ccc4c(c3)OCO4)cc2c1`?
IL1B secr inh: -19; TDP1 cell noCPT: inconclusive; DT40 TDP1 CPT: -6%; Giardia killer: 0; ELG1 DNA repair: -28%

How did CCOc1ccc(/C=C2\C(=O)c3ccccc3OC2c2ccccc2)cc1 (centres undefined) do in these assays?
IL1B secr inh: -2; TDP1 cell noCPT: 18µM*; TDP1 block: 3%; DT40 TDP1 CPT: inconclusive; Giardia killer: 7; ELG1 DNA repair: 5%

What do the screens show for `N#CCC(=O)c1sccc1-n1cccc1`?
IL1B secr inh: 27; TDP1 cell noCPT: -30%; TDP1 block: -11%; DT40 TDP1 CPT: 2%; Giardia killer: -16; ELG1 DNA repair: 3%

How did Cc1cc([C@](C)(N)C(=O)O)ccc1P(=O)(O)O do in these assays?
TDP1 cell noCPT: 3%; TDP1 block: 7%[56.1 µM]; DT40 TDP1 CPT: 6%

What do the screens show for `Cc1ccc(OCC(=O)Nc2c3c(nn2C(C)(C)C)CS(=O)(=O)C3)cc1`?
IL1B secr inh: inactive; TDP1 cell noCPT: -8%; TDP1 block: 2%; DT40 TDP1 CPT: 8%; Giardia killer: -4; ELG1 DNA repair: 0%

How did COc1ccccc1N(C)S(=O)(=O)c1ccc(C(=O)N(C)Cc2ccc(Cl)s2)cc1 do in these assays?
IL1B secr inh: inconclusive; TDP1 cell noCPT: 15µM*; TDP1 block: 0%; DT40 TDP1 CPT: 23µM*; Giardia killer: -2; ELG1 DNA repair: inconclusive

Results for CCOc1ccc(-c2c(C(=O)N/N=C/C3CCCCC3)nnn2-c2nonc2N)cc1 ?
IL1B secr inh: 5; TDP1 cell noCPT: 0%; TDP1 block: 1%; DT40 TDP1 CPT: -27%; Giardia killer: -13; ELG1 DNA repair: 24%

What do the screens show for `CC(C)c1ccc(NC(=O)C2(C)Cc3c(-c4cccc(C(N)=O)c4)ccnc3O2)cc1` (centres undefined)?
IL1B secr inh: -69*; TDP1 cell noCPT: inconclusive; DT40 TDP1 CPT: inconclusive

How did COc1ccc(NC(=O)c2cc(Br)ccc2Cl)c([N+](=O)[O-])c1 do in these assays?
IL1B secr inh: -4; TDP1 cell noCPT: -15%; TDP1 block: 5%; DT40 TDP1 CPT: 1%; Giardia killer: -7; ELG1 DNA repair: 8%
